# UBC9 SUMO inh: inhibitors of human SUMOylation (UBC9). P63279. HTRF SUMOylation assay, SAE1/SAE2 + UBC9, in vitro. inhibition, % at 35 µM. 0.36% of 290,000 active; in the data active = inhibition above about 50%, passing the limit was not always enough
# Target sequence (P63279 whole entry, looked up): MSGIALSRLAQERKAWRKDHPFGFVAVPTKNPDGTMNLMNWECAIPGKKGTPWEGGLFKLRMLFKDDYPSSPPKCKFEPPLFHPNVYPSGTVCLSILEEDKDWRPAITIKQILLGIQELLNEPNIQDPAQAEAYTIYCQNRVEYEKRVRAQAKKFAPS
# NadD inh: NadD (S. aureus) enzyme inhibition | purified NadD enzyme, colorimetric absorbance read-out | inhibition, % at 20 µM | 0.78% of 360,000 active | AID 602399; in the data active = inhibition above about 26%
# PHOSPHO1 inh: blocks human PHOSPHO1 phosphatase activity; Q8TCT1; recombinant PHOSPHO1, absorbance phosphatase assay; inhibition, % at 13.3 µM; 1.1% of 290,000 active; in the data active = inhibition above about 60%
# Target sequence (Q8TCT1 whole entry, looked up): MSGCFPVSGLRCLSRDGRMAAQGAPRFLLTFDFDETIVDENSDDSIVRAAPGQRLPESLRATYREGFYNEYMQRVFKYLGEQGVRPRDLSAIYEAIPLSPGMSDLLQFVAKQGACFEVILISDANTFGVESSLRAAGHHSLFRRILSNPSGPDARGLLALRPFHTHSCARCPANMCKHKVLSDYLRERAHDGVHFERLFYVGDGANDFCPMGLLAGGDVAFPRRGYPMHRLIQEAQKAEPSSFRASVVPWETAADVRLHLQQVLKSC
# pCIP destab: compounds decreasing mouse p/CIP protein stability | Q05BA5 | F442A p/CIP-EGFP cells, EGFP fluorescence, 16 h | decrease of EGFP signal, % at 10 µM | 0.01% of 290,000 active | AID 1984;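 active = EGFP signal decrease of at least 30% at 10 µM or well 3 SD below plate mean, unless failing retest; inactive = the rest, including hits failing retest or dose response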
# Numbers stand for hits; . = inactive; / = no result given. Compounds with a hit are over-represented: about 1.8% of the library has one in this group of screens.
SMILES,UBC9 SUMO inh,NadD inh,PHOSPHO1 inh,pCIP destab
CCOC(=O)c1c(C)[nH]c(C)c1S(=O)(=O)NC1CCN(C(=O)OCC)CC1,.,.,.,.
CC(On1nnc2ccccc21)C(=O)N1CCN(Cc2ccccc2)CC1 (centres undefined),.,.,80,.
c1cc(Nc2ncnc3sc4c(c23)CCC4)ccn1,53.6,.,.,.
CC(C(=O)N(C)C1CCS(=O)(=O)C1)N1C(=O)/C(=C/c2ccco2)SC1=S (centres undefined),.,.,.,.
COc1ccc(C(=O)c2ccc(OC)c3cccc(O)c23)cc1OC,.,.,82.7,.
Fc1ccc(-n2cc(CNCCc3ccccn3)c(-c3ccccc3Cl)n2)cc1,.,.,67,.
O=C(CSc1nccc(=O)[nH]1)Nc1cccc(S(=O)(=O)N2CCOCC2)c1,.,.,.,.
COc1ccc(-c2cc(NC=O)c3ncc(-c4ccc(OC)c(OC)c4)n3c2)cc1,/,.,/,/
O=C(CN1C(=O)/C(=C2\SC(=S)N(CCS(=O)(=O)O)C2=O)c2ccccc21)Nc1cccc(Br)c1,56,51,.,.
Cc1ccc(-n2nnnc2CNC(=O)C(=O)c2c[nH]c3ccccc23)cc1C,/,.,/,/
Fc1ccc(NC(=S)NCc2ccccc2)cc1,.,.,.,.
COC(=O)c1ccc2c(=O)n(Cc3ccc4c(c3)OCO4)c(=S)[nH]c2c1,.,.,.,.
O=C1/C(=C/c2ccc(F)cc2)SC(=S)N1Nc1ncc(C(F)(F)F)cc1Cl,.,.,86.4,.
CC(C)c1ccc(C(C)NCCS(=O)(=O)c2ccc(Cl)cc2)cc1 (centres undefined),.,.,72.6,.
COc1ccc(C(=O)c2ccc(OC)c(OC)c2)cc1OC,.,.,.,.
COc1cc(/C=N/NC(=O)C(=O)NCc2ccco2)cc(Br)c1O,.,.,85,.
Cc1cc(-n2c(SCC(=O)Nc3ccc(F)c(F)c3)nc3n[nH]c(C)c3c2=N)ccc1Cl,.,.,.,.
COc1ccc(CN2C(=O)C(CC(=O)NCCCN(C)C)CC(C(=O)N(C)C)=C2C)cc1 (centres undefined),/,.,/,/
O=c1[nH]cc(N=Cc2cc([N+](=O)[O-])ccc2O)c(=O)[nH]1,.,/,.,.
O=C(COC(=O)Cc1cn2ccsc2n1)NC12CC3CC(CC(C3)C1)C2,.,.,.,.
CN(Cc1cnn(-c2ccc(F)cc2)c1)C(=O)[C@H]1O[C@@H](n2cnc3c(N)ncnc32)[C@H](O)[C@@H]1O,/,.,/,/
Cc1ccc(C2C(/C=C3/SC(=S)NC3=O)=C(c3cccs3)Oc3ccccc32)cc1 (centres undefined),.,60,.,.
COc1cc(CCNC(=O)c2ccccc2NC(=O)C2=C(C)OCCS2)cc(OC)c1OC,.,.,63.6,.
CCC[C@H]1CN(c2ccccc2)C(=O)[C@@H]1CC(=O)NC,/,.,/,/
CCOC(=O)N1CCN(C(=S)NC(=O)C23CC4CC(CC(C4)C2)C3)CC1,.,.,.,.
SMILES,UBC9 SUMO inh,NadD inh,PHOSPHO1 inh,pCIP destab
O=C(c1nn2c(C(F)(F)F)cc(-c3cccs3)nc2c1Br)N1CCCc2ccccc21,.,.,.,.
CCCCn1nc(C(=O)N(C)Cc2nc3ccccc3c(=O)[nH]2)c2ccccc2c1=O,/,.,/,/
CC1CCCC(NC(=O)COC(=O)Cc2cn3ccsc3n2)C1C (centres undefined),.,.,96,.
COC(=O)c1[nH]c2ccccc2c1NC(=O)C(C)N1CCN(C(=O)c2ccco2)CC1 (centres undefined),.,.,72,.
CNc1nc(NCC2CCCCC2)c2sccc2n1,/,.,/,/
O=S(=O)(Nc1ccc(O)c2ccccc12)c1cccs1,.,.,.,.
Cn1c(=O)c2c(ncn2CCOC(=O)C(C)(C)Oc2ccc(Cl)cc2)n(C)c1=O,/,.,/,/
O=C1CCN(N=Nc2cccc(Cl)c2)N1,.,/,71.9,.
COc1ccc(C)cc1NC(=O)NCc1ccco1,.,.,61.0,.
CCOC(=O)N1CCN(c2ccc(O)cc2)CC1,.,.,63,.
Cc1nc(SCC(=O)c2ccccc2)n[nH]1,.,.,98,.
O=C(/C=C/c1ccccc1)Nc1cccc(C(=O)NCCCCc2ccccc2)c1,/,.,/,/
CCOC(=O)C(C(=O)Nc1cccc(C)n1)C1CCCCC1 (centres undefined),.,.,.,.
NC(=O)COC(=O)c1ccc(S(=O)(=O)N2CCCCCC2)cc1,.,.,.,.
CC(C)OCCCNC(=S)Nc1ccc(S(N)(=O)=O)cc1,.,.,86,.
CC(C)C[C@H]1CN(CCCC[C@H]2CNC(=O)C(=O)N2CCc2ccc(O)cc2)C(=O)C(=O)N1CCc1ccc(O)cc1,/,.,/,/
Cc1cc(C(=O)CSc2nn3c(=O)c(C(C)(C)C)nnc3s2)c(C)n1-c1ccc(F)cc1,.,.,102.5,.
CC1(C)Cc2c(cnn2-c2ccc(F)cc2)C(NC(=O)c2ccco2)C1 (centres undefined),.,.,.,.
CN1CCc2nc3sc(C(=O)C45CC6CC(CC(C6)C4)C5)c(N)c3cc2C1,.,.,80.8,.
CC(C)C[C@H]1CN([C@@H](Cc2ccc(O)cc2)CN2CCCC2CN2C(=S)NC[C@@H]2Cc2ccccc2)C(=S)N1CC1CCCCC1 (some centres undefined),/,.,/,/
COc1ccc(N2CCN(C(=O)CSc3nnc(-c4ccc5[nH]c(C)c(C)c5c4)o3)CC2)cc1,.,.,63.6,.
O=C(NC(c1ccc(Cl)cc1)c1ccsc1)C1CCN(Cc2cccc(Cl)c2)CC1 (centres undefined),/,.,/,/
COCCNC(=S)Nc1ccccc1[N+](=O)[O-],.,.,.,.
CN1CCN(C(=S)c2ccc(Br)cc2)CC1,.,.,61,.
CCCCOc1ccc(-c2nc(=S)[nH][nH]2)cc1,.,.,80.2,.
SMILES,UBC9 SUMO inh,NadD inh,PHOSPHO1 inh,pCIP destab
Oc1c(Br)cc(Br)cc1/C=N/NC(=S)N[C@H]1CC2C=CC1C2 (some centres undefined),58,.,.,.
CC(=O)Nc1ccc(NC(=O)C(C)n2nc([N+](=O)[O-])c(Br)c2C)cc1 (centres undefined),.,.,63.3,.
CC(C)(C)c1ccc(C(=O)NC(=S)NNC(=O)COc2ccccc2)cc1,.,.,.,.
NC(=S)n1[nH]c(-c2ccc([N+](=O)[O-])cc2)c(N=Nc2ccc(O)cc2)c1=O,.,53.9,.,.
COc1ccc(C2NC(=S)NC3=C2N2CCC3CC2)cc1 (centres undefined),.,.,.,.
O=C(CC[C@H]1O[C@@H](n2cnc3c(NC(=O)c4ccccc4)ncnc32)[C@H](O)[C@@H]1O)NCc1nc2ccccc2[nH]1,/,.,/,/
COc1ccc2[nH]c3c(=O)n(CCCCC(=O)N4CCCC4)c(=S)[nH]c3c2c1,.,.,100,.
CC(C)C(=O)N1CCCC1(C)C(=O)Nc1ccc2c(c1)OCO2 (centres undefined),/,.,/,/
c1ccc(N2CCN(CC3CCCCC3)CC2)cc1,.,.,.,.
Cn1ccnc1SCC(=O)c1ccc(Br)cc1,.,.,61.2,.
CCc1nc2ccc(C(=O)NCCc3ccc(OC)c(OC)c3)cc2nc1CC,.,.,.,.
CCC(Sc1nc(C)cc(C)n1)C(=O)NC1=NN=C(c2ccc(C)cc2)CS1 (centres undefined),.,.,104,.
Cc1cccc(-n2nnc(C(=O)NCc3ccc4c(c3)OCO4)c2N)c1,.,.,60.5,.
OCCC1CN(Cc2cnn(-c3ccc(F)cc3)c2)CCN1Cc1ccsc1 (centres undefined),.,.,60.1,.

# Screening results: PubChem, Sanford-Burnham Center for Chemical Genomics
